The list is not random: actives were taken first. Their share in the collection is about 8.1%.
Sfp inh: blocks B. subtilis Sfp PPTase activity; Biochemical Sfp PPTase activity, qHTS; Potency, µM, hits mostly inhibitors; Q9F4F7; hit rate 3.5% among 310,000;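 also: the enzyme is Sfp with the accession as filed and its product quenches rhodamine fluorescence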
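Compounds were incubated with enzyme (final 15 nM) for 15 min at room temperature before substrate addition started the reaction. Fluorescence at 525 nm excitation, 598 nm emission was recorded immediately and after 30 minutes.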
Gal4-VP16 FLuc: inhibits Gal4-VP16 luciferase reporter, ROR gamma counter-screen; Drosophila S2 Gal4-VP16 UAS-luciferase, luminescence, 20 h; Potency, µM (highest dose often 53.6 µM), usual class: inhibitors; hit rate 3.5% among 310,000; AID 2546;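 also: Gal4-VP16 expression switched on by copper sulfate through the metallothionein promoter; nearly all actives have a fitted effect of over 50% in size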
Epigenetic reg: epigenetic control regulation, reporter derepression. murine LDR cells, GFP reporter derepression, 30 h. Potency, µM (series often up to 53.9 µM), actives largely listed as activators. hit rate 0.2% among 280,000; also: nearly all actives have a fitted effect of over 60% in size
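Murine LDR cells carrying a silenced, genomically integrated CMV-driven GFP reporter were exposed to compound for 30 hours at 37 C. After PBS washes, GFP-positive cells (20–120 um objects) were counted by laser-scanning microplate cytometry.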
PINK1 expr mod: changes PINK1 expression; PINK1 immunofluorescence, high-content cytometry, 24 h; Potency, µM (titrated, usually from 76.6 µM), hits mostly activators; hit rate 0.2% among 410,000; AID 624263; active = well fitted activation curve with a large enough effect; inconclusive = small, poorly fitted or top-dose-only effect; cell line not stated here; also: nearly all actives have a fitted effect of over 65% in size
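Stable cell line, 250 cells/well, 12 h attachment; compounds pinned at 5 concentrations, 24 h; CCCP control. Fixed with nuclear dye, primary antibodies 12 h at 10 degrees C, secondary plus cell stain; laser-scanning cytometer read.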
ClpP mod: qHTS Assay for Activators of ClpP; purified B. subtilis ClpP, FRET peptide cleavage, 20 min; Potency, µM (doses to about 57.5 µM); hit rate 1.9% among 340,000; active = well fitted falling curve with a large enough effect; inconclusive = small, poorly fitted or top-dose-only effect; inactive = no such curve, though single readings can be large or run the other way; also: the source files actives as falling curves though it sought activators and does not explain the sign; nearly all actives have a fitted effect of over 65% in size
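FRET quenching reversal measured ClpP activation: 10 microg/mL B. subtilis ClpP at pH 8 with the FRET-FV decapeptide, read at 430 nm after 320 nm excitation. The 20-min minus 0-min signal was scaled between DMSO/no-enzyme wells and ADEP (5.8 microM final).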
RORgamma inh: inhibitors of mouse ROR gamma transcriptional activity. AID 2551. Potency, µM (doses to about 53.6 µM), hits mostly inhibitors. hit rate 5.4% among 310,000. P51450. Drosophila S2 Gal4-RORgamma UAS-luciferase reporter, 20 h; also: nearly all actives have a fitted effect of over 60% in size
Target sequence (P51450 whole entry, looked up, the tested form may be a part): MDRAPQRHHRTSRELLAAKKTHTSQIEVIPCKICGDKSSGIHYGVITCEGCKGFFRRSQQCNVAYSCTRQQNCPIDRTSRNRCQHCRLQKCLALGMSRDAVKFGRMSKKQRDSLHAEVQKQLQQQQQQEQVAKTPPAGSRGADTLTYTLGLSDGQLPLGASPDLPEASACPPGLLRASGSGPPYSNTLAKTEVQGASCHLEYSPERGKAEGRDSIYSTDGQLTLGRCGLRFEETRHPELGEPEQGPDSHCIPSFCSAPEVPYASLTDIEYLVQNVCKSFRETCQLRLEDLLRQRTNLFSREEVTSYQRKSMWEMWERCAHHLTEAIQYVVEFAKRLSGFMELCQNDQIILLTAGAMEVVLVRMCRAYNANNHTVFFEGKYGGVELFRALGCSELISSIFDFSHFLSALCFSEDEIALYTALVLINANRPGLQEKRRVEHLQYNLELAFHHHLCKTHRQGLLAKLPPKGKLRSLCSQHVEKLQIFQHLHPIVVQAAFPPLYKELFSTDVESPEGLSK
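Stably transfected Drosophila Schneider cells are the test system, with ROR gamma fused to Gal4 and luciferase under UAS control; luminescence is read after 20 hr of 700 uM copper sulfate induction at ambient temperature.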
Hits are given with their value; [ ] = remark or other dose. Unless noted, calls follow the shape of the dose curve; as a rule, active = well fitted curve in the direction sought with a large enough effect; inconclusive = small, poorly fitted or top-dose-only effect, or another doubt; inactive = no such curve, though single readings can be large; an effect the other way counts as inactive or inconclusive.

CCN(CC)c1ccc(N)cc1S(=O)(=O)Nc1ccc(OC)cc1 was read as Sfp inh inactive, Gal4-VP16 FLuc inactive, Epigenetic reg inactive, PINK1 expr mod inactive and RORgamma inh inactive.
`Cc1c(NC(=O)c2sc3ccccc3c2Cl)cccc1-c1nc2ccccc2o1` gave Epigenetic reg inconclusive, PINK1 expr mod inactive and ClpP mod inactive.
`CC(C)Nc1nc2ccccc2c(=O)[nH]1` gave Sfp inh inactive, Gal4-VP16 FLuc inactive, Epigenetic reg inactive, PINK1 expr mod inactive and RORgamma inh inactive.
`CC(C)c1nc2ccccc2n1CC(O)COC1CCCCC1` (stereo not drawn) gave Sfp inh inactive, Gal4-VP16 FLuc inactive, Epigenetic reg inactive, PINK1 expr mod inactive and RORgamma inh inactive.
`C=CCn1c(COc2ccccc2)nnc1SCC(=O)N/N=C/c1cc(Cl)ccc1O` gave Sfp inh inactive, Gal4-VP16 FLuc inconclusive, Epigenetic reg inactive, PINK1 expr mod inactive, ClpP mod inactive and RORgamma inh 12.6µM.
For c1ccc(N2CCN(c3ncnc4[nH]ncc34)CC2)cc1 the results were Epigenetic reg inactive, PINK1 expr mod inactive and ClpP mod inactive.
`N#Cc1c(NC(=O)c2cnn3cccnc23)sc2c1CCCC2` gave Sfp inh 45µM, Gal4-VP16 FLuc inactive[10 µM], Epigenetic reg inactive, PINK1 expr mod inactive and RORgamma inh inactive.
Screening CCc1cc2c(=O)n(Cc3ccco3)c(SCC(=O)N3CCCc4ccccc43)nc2s1 returned Sfp inh 45µM, Gal4-VP16 FLuc inactive, Epigenetic reg inactive, PINK1 expr mod inactive, ClpP mod inactive and RORgamma inh inactive.
COc1ccc(CN(Cc2ccc(C(=O)O)cc2)C(=S)Nc2cc(C)cc(C)c2)cc1OC was read as Sfp inh inactive, Gal4-VP16 FLuc inactive, Epigenetic reg inactive, PINK1 expr mod inactive, ClpP mod inactive and RORgamma inh inactive.
Screening CCOC(=O)c1c(C)[nH]c(C)c1S(=O)(=O)N1CCC(C(=O)NCc2ccccc2Cl)CC1 returned Epigenetic reg inactive, PINK1 expr mod inactive and ClpP mod inactive.
Screening COc1ccc(N2CCN(C(=O)c3ccc4c(c3)NC(=O)C(CSCc3ccc(C)cc3)N4)CC2)cc1 (stereo not drawn) returned Sfp inh 40µM, Gal4-VP16 FLuc inactive and RORgamma inh inactive.
For O=C(/C=C/c1cccc(Cl)c1)c1nc2ccccc2[nH]1 the results were Sfp inh inconclusive, Gal4-VP16 FLuc inconclusive, Epigenetic reg inactive, PINK1 expr mod inactive, ClpP mod inactive and RORgamma inh 3.2µM.
For O=C(NC(=S)NNC(=O)c1cccs1)c1ccccc1 the results were Sfp inh inactive, Gal4-VP16 FLuc 16µM, PINK1 expr mod inactive, ClpP mod inactive and RORgamma inh 5.6µM.
For O=C(Nc1cccc(-c2ccc(N3CCCCC3)nn2)c1)C(F)(F)F the results were Sfp inh inactive, Gal4-VP16 FLuc 10µM, PINK1 expr mod inactive, ClpP mod inactive and RORgamma inh 6.3µM.
COc1ccccc1CNc1ccc(-c2nc(-c3cccc(C)c3)no2)cc1[N+](=O)[O-] was read as Epigenetic reg inactive, PINK1 expr mod inactive and ClpP mod inactive.
